ChEMBL document CHEMBL1961873, “Compounds: GSK PKIS; Assays: Nanosyn kinase panel” (2012)

What was measured:
[1] = target: Death-associated protein kinase 1 (Homo sapiens) (UniProt P53355); conditions: at 1 µM;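 also: each value is a mean inhibition figure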
[2] = target: T1, Serine/threonine-protein kinase DCLK2 (Homo sapiens) (UniProt Q8N568); conditions: at 0.1 µM
T1 sequence (whole entry): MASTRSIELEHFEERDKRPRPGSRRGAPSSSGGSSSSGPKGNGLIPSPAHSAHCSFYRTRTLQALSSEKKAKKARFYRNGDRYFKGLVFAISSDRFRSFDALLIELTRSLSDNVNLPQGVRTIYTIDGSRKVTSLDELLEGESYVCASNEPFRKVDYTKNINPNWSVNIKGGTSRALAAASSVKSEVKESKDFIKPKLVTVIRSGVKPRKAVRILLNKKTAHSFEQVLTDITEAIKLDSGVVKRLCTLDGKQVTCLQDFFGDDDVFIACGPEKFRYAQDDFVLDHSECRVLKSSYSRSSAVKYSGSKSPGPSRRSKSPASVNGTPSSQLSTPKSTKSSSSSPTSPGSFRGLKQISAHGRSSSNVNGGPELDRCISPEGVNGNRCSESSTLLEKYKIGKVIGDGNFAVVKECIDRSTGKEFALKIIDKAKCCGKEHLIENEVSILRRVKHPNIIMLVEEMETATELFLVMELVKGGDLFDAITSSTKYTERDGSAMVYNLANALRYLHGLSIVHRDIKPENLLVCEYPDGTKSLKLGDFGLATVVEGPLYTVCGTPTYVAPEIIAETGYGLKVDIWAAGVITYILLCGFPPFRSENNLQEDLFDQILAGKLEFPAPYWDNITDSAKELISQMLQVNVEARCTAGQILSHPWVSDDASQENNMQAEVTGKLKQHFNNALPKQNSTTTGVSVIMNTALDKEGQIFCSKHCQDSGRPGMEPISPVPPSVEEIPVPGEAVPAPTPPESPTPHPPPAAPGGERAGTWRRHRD

[3] = target: T1, Serine/threonine-protein kinase DCLK2 (Homo sapiens); conditions: at 1 µM
[4] = target: MAP kinase-activated protein kinase 2 (Homo sapiens) (UniProt P49137); conditions: at 0.1 µM
[5] = target: MAP kinase-activated protein kinase 2 (Homo sapiens) (UniProt P49137); conditions: at 1 µM
[6] = target: MAP kinase-activated protein kinase 3 (Homo sapiens) (UniProt Q16644); conditions: at 0.1 µM
[7] = target: MAP kinase-activated protein kinase 3 (Homo sapiens) (UniProt Q16644); conditions: at 1 µM
[8] = target: Serine/threonine-protein kinase MARK1 (Homo sapiens) (UniProt Q9P0L2); conditions: at 0.1 µM
[9] = target: Serine/threonine-protein kinase MARK1 (Homo sapiens) (UniProt Q9P0L2); conditions: at 1 µM
[10] = target: MAP/microtubule affinity-regulating kinase 3 (Homo sapiens) (UniProt P27448); conditions: at 0.1 µM
[11] = target: MAP/microtubule affinity-regulating kinase 3 (Homo sapiens) (UniProt P27448); conditions: at 1 µM
[12] = target: T2, MAP/microtubule affinity-regulating kinase 4 (Homo sapiens) (UniProt Q96L34); conditions: at 0.1 µM
T2 sequence (whole entry): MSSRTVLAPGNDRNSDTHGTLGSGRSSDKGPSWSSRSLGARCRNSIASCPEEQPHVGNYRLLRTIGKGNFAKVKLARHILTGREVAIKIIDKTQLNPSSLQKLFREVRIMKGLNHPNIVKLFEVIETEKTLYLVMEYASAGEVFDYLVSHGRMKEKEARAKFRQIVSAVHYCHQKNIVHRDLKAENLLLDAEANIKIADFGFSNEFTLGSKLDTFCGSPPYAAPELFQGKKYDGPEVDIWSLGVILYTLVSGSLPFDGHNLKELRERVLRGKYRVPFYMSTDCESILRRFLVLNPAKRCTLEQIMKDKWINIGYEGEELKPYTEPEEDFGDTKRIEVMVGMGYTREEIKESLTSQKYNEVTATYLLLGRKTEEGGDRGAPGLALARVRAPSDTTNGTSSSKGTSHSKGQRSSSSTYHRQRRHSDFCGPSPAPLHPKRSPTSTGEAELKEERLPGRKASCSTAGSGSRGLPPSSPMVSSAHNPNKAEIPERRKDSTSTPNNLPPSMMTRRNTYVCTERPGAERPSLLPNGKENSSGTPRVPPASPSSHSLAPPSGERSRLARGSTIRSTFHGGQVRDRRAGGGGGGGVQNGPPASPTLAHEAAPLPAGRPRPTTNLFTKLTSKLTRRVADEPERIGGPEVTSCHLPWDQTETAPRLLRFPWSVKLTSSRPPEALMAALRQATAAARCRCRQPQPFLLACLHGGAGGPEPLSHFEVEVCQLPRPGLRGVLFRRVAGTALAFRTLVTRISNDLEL

[13] = target: T2, MAP/microtubule affinity-regulating kinase 4 (Homo sapiens); conditions: at 1 µM
[14] = target: Maternal embryonic leucine zipper kinase (Homo sapiens) (UniProt Q14680); conditions: at 0.1 µM
[15] = target: Maternal embryonic leucine zipper kinase (Homo sapiens) (UniProt Q14680); conditions: at 1 µM
[16] = target: MAP kinase-interacting serine/threonine-protein kinase 1 (Homo sapiens) (UniProt Q9BUB5); conditions: at 0.1 µM
[17] = target: MAP kinase-interacting serine/threonine-protein kinase 1 (Homo sapiens) (UniProt Q9BUB5); conditions: at 1 µM
[18] = target: MAP kinase-interacting serine/threonine-protein kinase 2 (Homo sapiens) (UniProt Q9HBH9); conditions: at 0.1 µM
[19] = target: MAP kinase-interacting serine/threonine-protein kinase 2 (Homo sapiens) (UniProt Q9HBH9); conditions: at 1 µM
[20] = target: Serine/threonine-protein kinase MARK2 (Homo sapiens) (UniProt Q7KZI7); conditions: at 0.1 µM;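 also: mean percent inhibition of PAR-1Balpha kinase activity, reported from the GSK PKIS screen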
Sequence of Serine/threonine-protein kinase MARK2 (Homo sapiens) (Q7KZI7 whole entry): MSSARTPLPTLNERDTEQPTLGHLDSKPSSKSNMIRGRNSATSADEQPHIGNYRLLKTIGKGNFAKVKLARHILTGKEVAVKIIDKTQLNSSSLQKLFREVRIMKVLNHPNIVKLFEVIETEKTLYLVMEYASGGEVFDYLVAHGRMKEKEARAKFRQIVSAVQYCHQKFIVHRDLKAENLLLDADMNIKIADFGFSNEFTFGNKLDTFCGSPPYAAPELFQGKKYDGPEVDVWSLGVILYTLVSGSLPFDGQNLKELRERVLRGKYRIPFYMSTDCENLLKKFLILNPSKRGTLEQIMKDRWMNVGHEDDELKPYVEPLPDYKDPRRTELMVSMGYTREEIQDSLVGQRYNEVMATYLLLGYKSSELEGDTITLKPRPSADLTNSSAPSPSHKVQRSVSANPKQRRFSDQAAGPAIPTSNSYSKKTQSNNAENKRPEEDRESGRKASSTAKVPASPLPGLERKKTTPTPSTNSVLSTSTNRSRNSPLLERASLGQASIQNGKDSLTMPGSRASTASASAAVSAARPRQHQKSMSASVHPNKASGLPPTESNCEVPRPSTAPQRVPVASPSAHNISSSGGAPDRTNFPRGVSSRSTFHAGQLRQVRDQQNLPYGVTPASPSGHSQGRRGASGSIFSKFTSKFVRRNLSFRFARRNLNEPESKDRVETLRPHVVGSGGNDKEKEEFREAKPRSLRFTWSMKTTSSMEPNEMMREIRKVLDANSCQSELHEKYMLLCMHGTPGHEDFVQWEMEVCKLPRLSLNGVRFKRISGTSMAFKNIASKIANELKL

Sequence of MAP kinase-interacting serine/threonine-protein kinase 1 (Homo sapiens) (Q9BUB5 whole entry, looked up): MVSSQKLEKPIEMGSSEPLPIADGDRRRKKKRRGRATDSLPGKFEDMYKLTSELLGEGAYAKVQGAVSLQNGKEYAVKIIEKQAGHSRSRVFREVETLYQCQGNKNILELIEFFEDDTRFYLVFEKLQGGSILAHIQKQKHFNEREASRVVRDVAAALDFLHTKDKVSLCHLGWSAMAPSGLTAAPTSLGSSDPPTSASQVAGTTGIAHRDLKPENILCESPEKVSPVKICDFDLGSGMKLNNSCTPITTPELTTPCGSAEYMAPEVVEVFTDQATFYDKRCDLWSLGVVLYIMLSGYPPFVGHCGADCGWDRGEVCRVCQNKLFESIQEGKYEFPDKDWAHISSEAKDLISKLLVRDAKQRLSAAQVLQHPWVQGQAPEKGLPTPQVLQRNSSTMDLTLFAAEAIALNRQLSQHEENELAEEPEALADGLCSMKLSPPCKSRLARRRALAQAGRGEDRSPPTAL
Sequence of MAP kinase-activated protein kinase 2 (Homo sapiens) (P49137 whole entry, looked up): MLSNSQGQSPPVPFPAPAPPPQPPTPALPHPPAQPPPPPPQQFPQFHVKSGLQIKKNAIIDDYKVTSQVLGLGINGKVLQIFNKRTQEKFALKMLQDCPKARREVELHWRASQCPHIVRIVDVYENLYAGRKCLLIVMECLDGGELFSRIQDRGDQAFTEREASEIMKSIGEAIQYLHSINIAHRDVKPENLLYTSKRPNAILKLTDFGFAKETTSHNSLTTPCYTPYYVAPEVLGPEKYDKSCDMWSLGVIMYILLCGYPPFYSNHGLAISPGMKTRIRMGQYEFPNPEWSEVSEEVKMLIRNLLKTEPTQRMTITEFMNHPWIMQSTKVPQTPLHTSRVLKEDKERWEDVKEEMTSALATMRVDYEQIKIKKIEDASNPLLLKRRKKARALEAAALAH
Sequence of MAP kinase-interacting serine/threonine-protein kinase 2 (Homo sapiens) (Q9HBH9 whole entry, looked up): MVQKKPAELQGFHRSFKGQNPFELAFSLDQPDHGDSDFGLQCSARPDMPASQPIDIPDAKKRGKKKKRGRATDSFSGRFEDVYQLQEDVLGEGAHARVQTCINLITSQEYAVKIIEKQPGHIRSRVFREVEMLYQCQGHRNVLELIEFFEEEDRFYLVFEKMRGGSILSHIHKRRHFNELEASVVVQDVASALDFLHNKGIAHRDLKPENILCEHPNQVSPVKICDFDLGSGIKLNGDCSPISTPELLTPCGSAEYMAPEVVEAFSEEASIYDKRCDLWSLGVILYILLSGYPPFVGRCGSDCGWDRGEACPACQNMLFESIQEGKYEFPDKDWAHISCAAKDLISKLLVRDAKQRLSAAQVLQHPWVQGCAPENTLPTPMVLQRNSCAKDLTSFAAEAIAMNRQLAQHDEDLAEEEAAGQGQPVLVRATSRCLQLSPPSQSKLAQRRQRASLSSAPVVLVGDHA
Sequence of MAP kinase-activated protein kinase 3 (Homo sapiens) (Q16644 whole entry, looked up): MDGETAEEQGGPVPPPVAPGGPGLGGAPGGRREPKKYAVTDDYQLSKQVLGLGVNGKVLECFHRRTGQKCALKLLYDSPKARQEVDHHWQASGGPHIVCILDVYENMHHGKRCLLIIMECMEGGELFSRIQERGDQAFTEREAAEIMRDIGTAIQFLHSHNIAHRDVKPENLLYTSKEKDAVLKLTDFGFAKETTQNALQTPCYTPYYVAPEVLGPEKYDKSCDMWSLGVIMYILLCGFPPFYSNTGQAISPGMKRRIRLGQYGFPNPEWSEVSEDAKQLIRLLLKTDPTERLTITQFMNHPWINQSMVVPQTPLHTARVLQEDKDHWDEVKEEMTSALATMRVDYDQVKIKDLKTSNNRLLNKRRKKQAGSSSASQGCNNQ
Sequence of Maternal embryonic leucine zipper kinase (Homo sapiens) (Q14680 whole entry, looked up): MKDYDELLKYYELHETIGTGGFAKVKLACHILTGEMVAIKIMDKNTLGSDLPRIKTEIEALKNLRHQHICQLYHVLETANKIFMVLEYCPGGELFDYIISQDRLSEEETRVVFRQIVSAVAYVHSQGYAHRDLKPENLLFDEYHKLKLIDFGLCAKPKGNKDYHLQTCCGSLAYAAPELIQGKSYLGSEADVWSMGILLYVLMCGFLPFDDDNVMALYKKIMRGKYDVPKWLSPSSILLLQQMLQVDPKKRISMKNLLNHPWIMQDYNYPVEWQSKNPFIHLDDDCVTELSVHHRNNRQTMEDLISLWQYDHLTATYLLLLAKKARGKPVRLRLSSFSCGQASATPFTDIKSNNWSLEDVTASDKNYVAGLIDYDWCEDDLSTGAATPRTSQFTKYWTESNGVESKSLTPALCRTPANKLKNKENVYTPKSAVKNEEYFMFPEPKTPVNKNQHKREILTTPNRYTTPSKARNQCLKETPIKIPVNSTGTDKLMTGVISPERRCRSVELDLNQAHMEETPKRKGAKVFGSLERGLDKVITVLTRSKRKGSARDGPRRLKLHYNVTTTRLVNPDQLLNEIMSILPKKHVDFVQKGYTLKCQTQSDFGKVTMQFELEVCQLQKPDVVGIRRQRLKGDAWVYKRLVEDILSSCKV
Sequence of Serine/threonine-protein kinase MARK1 (Homo sapiens) (Q9P0L2 whole entry, looked up): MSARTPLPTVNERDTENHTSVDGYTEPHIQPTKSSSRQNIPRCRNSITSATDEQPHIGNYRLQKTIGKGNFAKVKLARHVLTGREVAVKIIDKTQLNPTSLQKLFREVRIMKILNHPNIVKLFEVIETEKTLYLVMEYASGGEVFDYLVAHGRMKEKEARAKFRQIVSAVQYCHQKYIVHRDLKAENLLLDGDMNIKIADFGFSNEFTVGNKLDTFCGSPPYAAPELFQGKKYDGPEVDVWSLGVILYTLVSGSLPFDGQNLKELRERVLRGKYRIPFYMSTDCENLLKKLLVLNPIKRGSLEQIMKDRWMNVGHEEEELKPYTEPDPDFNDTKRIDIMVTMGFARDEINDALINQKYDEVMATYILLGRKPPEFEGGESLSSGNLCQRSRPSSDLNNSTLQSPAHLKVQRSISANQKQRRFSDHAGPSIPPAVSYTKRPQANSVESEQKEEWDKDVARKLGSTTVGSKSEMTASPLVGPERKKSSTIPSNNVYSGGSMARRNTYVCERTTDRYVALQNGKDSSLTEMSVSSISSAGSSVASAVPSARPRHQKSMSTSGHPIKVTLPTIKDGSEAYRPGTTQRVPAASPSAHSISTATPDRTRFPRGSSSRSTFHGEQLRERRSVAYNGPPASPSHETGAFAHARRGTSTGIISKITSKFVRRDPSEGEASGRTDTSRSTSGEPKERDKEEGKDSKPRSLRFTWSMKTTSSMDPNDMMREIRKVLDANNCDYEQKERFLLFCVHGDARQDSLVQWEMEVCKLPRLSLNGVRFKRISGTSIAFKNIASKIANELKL
Sequence of MAP/microtubule affinity-regulating kinase 3 (Homo sapiens) (P27448 whole entry, looked up): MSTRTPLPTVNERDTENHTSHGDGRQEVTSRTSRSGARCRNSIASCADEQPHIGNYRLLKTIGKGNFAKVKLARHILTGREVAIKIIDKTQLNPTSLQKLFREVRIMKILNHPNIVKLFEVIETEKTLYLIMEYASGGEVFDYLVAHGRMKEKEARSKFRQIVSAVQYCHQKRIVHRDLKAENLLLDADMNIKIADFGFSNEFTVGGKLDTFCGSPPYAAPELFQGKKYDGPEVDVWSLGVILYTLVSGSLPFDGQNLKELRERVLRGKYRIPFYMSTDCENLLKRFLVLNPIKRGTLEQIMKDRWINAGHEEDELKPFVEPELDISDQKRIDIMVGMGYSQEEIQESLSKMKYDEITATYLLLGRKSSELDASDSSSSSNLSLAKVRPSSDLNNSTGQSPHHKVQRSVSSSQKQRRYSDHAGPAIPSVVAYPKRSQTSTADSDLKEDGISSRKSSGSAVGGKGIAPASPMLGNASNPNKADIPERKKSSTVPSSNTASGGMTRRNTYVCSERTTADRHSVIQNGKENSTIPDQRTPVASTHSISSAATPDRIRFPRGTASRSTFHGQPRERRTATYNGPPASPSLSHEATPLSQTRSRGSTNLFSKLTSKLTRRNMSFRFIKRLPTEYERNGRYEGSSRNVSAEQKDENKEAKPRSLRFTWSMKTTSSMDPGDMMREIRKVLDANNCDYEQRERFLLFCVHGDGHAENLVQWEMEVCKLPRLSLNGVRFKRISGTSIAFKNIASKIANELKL

SMILES	inhibition [1] [%]	inhibition [2] [%]	inhibition [3] [%]	inhibition [4] [%]	inhibition [5] [%]	inhibition [6] [%]	inhibition [7] [%]	inhibition [8] [%]	inhibition [9] [%]	inhibition [10] [%]	inhibition [11] [%]	inhibition [12] [%]	inhibition [13] [%]	inhibition [14] [%]	inhibition [15] [%]	inhibition [16] [%]	inhibition [17] [%]	inhibition [18] [%]	inhibition [19] [%]	inhibition [20] [%]
COc1cc(C=NNc2ncnc3c2cnn3-c2ccccc2)ccc1O	-5.67	1.34	-4.27	-1.87	-2.21	-3.81	-2.84	2.3	8.38	3.21	18.2	1.61	11.3	6.74	43.8	12.1	49.9	13.7	52	-0.32
[O-][S+]1CCN(Cc2ccc(-c3ccc4ncnc(Nc5ccc(OCc6ccccc6)c(F)c5)c4c3)o2)CC1	3.11	1.91	3.92	0.41	0.42	0.85	3.94	1.63	2.55	2.88	1.39	0.67	1.47	2.88	1.82	2.24	4.41	1.32	9.37	-1.34
O=C1NC(=O)C(c2cccc(Cl)c2)=C1Nc1ccc(O)c(Cl)c1	2.13	-0.44	-0.92	0.03	0.04	-0.58	1.59	2.1	15.6	5.22	18.6	2.36	17.3	0.77	6.85	0.35	7.25	0.54	1.96	0.55
COC(=O)Nc1nc2cc(Oc3cccc(NC(=O)Nc4cc(C(F)(F)F)ccc4F)c3)ccc2[nH]1	-0.6	5.45	-0.15	-0.06	-0.64	0	1.82	1.21	1.49	0.8	1.94	1.07	2.15	-0.49	1.36	1.02	1.01	3.02	-0.05	0.89
CC(=O)Nc1cccc(C#Cc2cncnc2Nc2ccc(OCc3cccc(F)c3)c(Cl)c2)n1	7.63	5.73	7.65	2.15	2.54	5.56	5.33	1.05	1.12	0.78	3.05	0.52	0.84	-2.29	-2.61	0.9	18.7	3.48	14.3	1.78
CN(C)c1cc2c(Nc3ccc4nc(Cc5ccccc5)[nH]c4c3)ncnc2cn1	7.51	1.19	1.22	2.01	2.85	4.79	4.13	3.62	5.59	3.84	5	2.82	3	6.98	11.4	3.69	8.7	0.92	4.05	0.6
Cc1cc(O)cc(C)c1/C=C/c1cncc(-c2nn[nH]n2)c1	3.95	-1.23	-3.21	2.39	1.49	6.11	4.25	4.55	5.09	5.87	5.96	2.37	3.69	4.83	8.68	20.6	65.3	22.6	63.8	0.37
